“And” between values parts separate entries of the source, which are not always exact repeats. Equal values may be shown once. The campaign covered roughly 5,500 compounds. About 2,000 (36%) were called active. Another 18% or so got no clear call; they are omitted. Cut-off read from the data, not from the text of the source: active = normalized growth mostly below about 0.91 (no sharp cut-off); inconclusive = no clear call, values can overlap the other calls; inactive = mostly above about 0.92. Some of the results follow.
Test: chemical genetic growth profiling, strain panel (AID 1159580);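 note: tested at 20 µM; growth read once vehicle control cultures reached saturation at 30 °C; 1 = growth at the plate median or of vehicle wells; lower values mean less growth of the strain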
Conditions: S. cerevisiae deletion strains, growth OD

Measured: normalized growth

Cc1oncc1C(=O)Nc1ccc(C(F)(F)F)cc1
active: locus YBR009C, strain hhf1, stronger effect = lower value 0.901 | locus YBR231C, strain swc5, stronger effect = lower value 0.88 | locus YDR159W, strain sac3, stronger effect = lower value 0.754 | locus YDR297W, strain sur2, stronger effect = lower value 0.91 | locus YER155C, strain BEM2 (second series), stronger effect = lower value 0.733 | locus YGL240W, strain doc1, stronger effect = lower value 0.785 | locus YJL129C, strain trk1, stronger effect = lower value 0.869 | locus YLR027C, strain aat2, stronger effect = lower value 0.919 | locus YMR205C, strain PFK2, stronger effect = lower value 0.794 | locus YNL071W, strain lat1, stronger effect = lower value 0.858
inactive: locus YAL013W, strain DEP1, stronger effect = lower value 1.03 and 0.94 | locus YAL021C, strain ccr4, stronger effect = lower value 1.05 | locus YAL026C, strain drs2, stronger effect = lower value 0.97 | locus YAL030W, strain snc1, stronger effect = lower value 0.979 | locus YAL040C, strain CLN3, stronger effect = lower value 0.918 | locus YBL061C, strain skt5, stronger effect = lower value 1.01 | locus YBR021W, strain FUR4, stronger effect = lower value 1.02 | locus YBR023C, strain chs3, stronger effect = lower value 0.979 | locus YBR171W, strain sec66, stronger effect = lower value 1.02 | locus YBR229C, strain ROT2, stronger effect = lower value 1.01 | locus YBR279W, strain paf1, stronger effect = lower value 1 | locus YCL011C, strain gbp2, stronger effect = lower value 0.919 | locus YCL016C, strain dcc1, stronger effect = lower value 0.981 | locus YCL029C, strain bik1, stronger effect = lower value 0.996 | locus YCL061C, strain MRC1 (second series), stronger effect = lower value 0.983 | locus YCL061C, strain MRC1, stronger effect = lower value 0.95 | locus YCL069W, strain vba3, stronger effect = lower value 0.982 | locus YCR088W, strain abp1, stronger effect = lower value 0.978 | locus YDL005C, strain med2, stronger effect = lower value 1.02 | locus YDL035C, strain GPR1, stronger effect = lower value 1.04 | locus YDL040C, strain nat1, stronger effect = lower value 0.99 | locus YDL074C, strain BRE1, stronger effect = lower value 1.01 | locus YDL101C, strain DUN1, stronger effect = lower value 1.02 | locus YDL134C, strain PPH21, stronger effect = lower value 1.04 | locus YDL185W, strain tfp1, stronger effect = lower value 0.993 | locus YDL192W, strain arf1, stronger effect = lower value 0.989 | locus YDR001C, strain nth1, stronger effect = lower value 0.986 | locus YDR069C, strain doa4, stronger effect = lower value 0.977 | locus YDR101C, strain arx1, stronger effect = lower value 0.991 | locus YDR137W, strain rgp1, stronger effect = lower value 1.03 | locus YDR150W, strain NUM1, stronger effect = lower value 1.01 | locus YDR162C, strain NBP2, stronger effect = lower value 1.03 | locus YDR195W, strain ref2 1.07 | locus YDR318W, strain mcm21, stronger effect = lower value 0.993 | locus YDR334W, strain swr1, stronger effect = lower value 0.991 | locus YDR335W, strain msn5, stronger effect = lower value 0.994 | locus YDR363W, strain ESC2, stronger effect = lower value 0.966 | locus YDR388W, stronger effect = lower value 1 | locus YDR392W, strain spt3, stronger effect = lower value 0.761 | locus YDR502C, strain sam2, stronger effect = lower value 0.996 | locus YEL003W, strain gim4, stronger effect = lower value 0.971 | locus YEL037C, strain rad23, stronger effect = lower value 1.01 | locus YEL061C, strain CIN8 (second series), stronger effect = lower value 0.998 | locus YEL061C, strain CIN8, stronger effect = lower value 1.01 | locus YER002W, strain NOP16, stronger effect = lower value 1.01 | locus YER015W, strain faa2, stronger effect = lower value 0.998 | locus YER016W, strain bim1, stronger effect = lower value 1.02 | locus YER110C, stronger effect = lower value 0.99 | locus YER111C, strain swi4, stronger effect = lower value 1.02 | locus YER155C, strain BEM2, stronger effect = lower value 1.03 | locus YER167W, strain BCK2, stronger effect = lower value 1.02 | locus YFR010W, strain ubp6, stronger effect = lower value 1.01 | locus YGL078C, strain dbp3, stronger effect = lower value 0.991 | locus YGL086W, strain mad1, stronger effect = lower value 0.989 | locus YGL167C, strain pmr1, stronger effect = lower value 1.01 | locus YGL173C, strain kem1, stronger effect = lower value 0.976 | locus YGL227W, strain vid30, stronger effect = lower value 0.97 | locus YGL248W, strain PDE1, stronger effect = lower value 1.02 | locus YGL253W, strain hxk2, stronger effect = lower value 0.997 | locus YGR078C, strain PAC10, stronger effect = lower value 1.02 | locus YGR135W, strain pre9, stronger effect = lower value 1 | locus YGR252W, strain gcn5, stronger effect = lower value 0.988 | locus YHR013C, strain ard1, stronger effect = lower value 1.13 | locus YHR027C, strain rpn1, stronger effect = lower value 0.992 | locus YHR030C, strain SLT2, stronger effect = lower value 1.02 | locus YHR079C, strain IRE1 (second series), stronger effect = lower value 0.98 | locus YHR094C, strain hxt1, stronger effect = lower value 0.99 | locus YHR129C, strain ARP1, stronger effect = lower value 1.01 | locus YHR142W, strain chs7, stronger effect = lower value 0.928 | locus YHR200W, strain rpn10, stronger effect = lower value 0.991 | locus YIL066C, strain RNR3, stronger effect = lower value 1.04 | locus YIL073C, strain SPO22, stronger effect = lower value 1 | locus YIL125W, strain kgd1, stronger effect = lower value 0.99 | locus YIR030C, strain dcg1, stronger effect = lower value 0.985 | locus YJL092W, strain hpr5, stronger effect = lower value 0.983 | locus YJL095W, strain BCK1 (second series), stronger effect = lower value 0.947 | locus YJL095W, strain BCK1, stronger effect = lower value 0.999 | locus YJL115W, strain asf1, stronger effect = lower value 1.01 | locus YJL134W, strain LCB3, stronger effect = lower value 1.02 | locus YJL154C, strain vps35, stronger effect = lower value 0.994 | locus YJL164C, strain tpk1, stronger effect = lower value 0.952 | locus YJL166W, strain qcr8, stronger effect = lower value 0.932 | locus YJL168C, strain set2, stronger effect = lower value 0.993 | locus YJL187C, strain SWE1 (second series), stronger effect = lower value 1.01 | locus YJR043C, strain POL32, stronger effect = lower value 1.05 | locus YKL009W, strain mrt4, stronger effect = lower value 0.997 | locus YKL068W, stronger effect = lower value 0.998 | locus YKL085W, strain MDH1 (second series), stronger effect = lower value 0.999 | locus YKL085W, strain MDH1, stronger effect = lower value 0.999 | locus YKL160W, strain elf1, stronger effect = lower value 0.96 | locus YKR001C, strain vps1, stronger effect = lower value 0.997 | locus YKR026C, strain gcn3, stronger effect = lower value 0.98 | locus YKR091W, strain srl3, stronger effect = lower value 0.995 | locus YLL001W, strain dnm1, stronger effect = lower value 0.954 | locus YLL026W, stronger effect = lower value 0.966 | locus YLL041C, strain sdh2, stronger effect = lower value 0.958 | locus YLR039C, strain RIC1, stronger effect = lower value 0.984 | locus YLR058C, strain SHM2, stronger effect = lower value 1.02 | locus YLR102C, strain apc9, stronger effect = lower value 0.983 | locus YLR221C, strain rsa3, stronger effect = lower value 0.962 | locus YLR258W, strain gsy2, stronger effect = lower value 0.947 | locus YLR262C, strain YPT6 (second series), stronger effect = lower value 1.03 | locus YLR262C, strain YPT6, stronger effect = lower value 1.01 | locus YLR268W, strain sec22, stronger effect = lower value 0.992 | locus YLR320W, strain mms22, stronger effect = lower value 0.889 | locus YLR330W, strain CHS5, stronger effect = lower value 1.02 | locus YLR342W, strain FKS1 (second series), stronger effect = lower value 1.04 | locus YLR342W, strain FKS1, stronger effect = lower value 0.952 | locus YLR357W, strain rsc2, stronger effect = lower value 0.947 | locus YLR370C, strain arc18, stronger effect = lower value 1.01 | locus YLR371W, strain rom2, stronger effect = lower value 0.982 | locus YLR384C, strain iki3, stronger effect = lower value 1 | locus YLR418C, strain cdc73, stronger effect = lower value 0.981 | locus YML016C, strain PPZ1, stronger effect = lower value 1.03 | locus YML032C, strain rad52, stronger effect = lower value 0.989 | locus YML120C, strain ndi1, stronger effect = lower value 0.979 | locus YML124C, strain tub3, stronger effect = lower value 0.988 | locus YMR058W, strain fet3, stronger effect = lower value 0.937 | locus YMR078C, strain ctf18, stronger effect = lower value 1 | locus YMR125W, strain sto1, stronger effect = lower value 0.984 | locus YMR129W, stronger effect = lower value 0.978 | locus YMR223W, strain ubp8, stronger effect = lower value 0.998 | locus YMR231W, strain pep5, stronger effect = lower value 1.01 | locus YMR263W, strain SAP30, stronger effect = lower value 1.02 | locus YMR307W, strain GAS1, stronger effect = lower value 1.16 and 0.976 | locus YNL067W, strain RPL9B, stronger effect = lower value 1 | locus YNL128W, strain TEP1, stronger effect = lower value 1.02 and 0.958 | locus YNL175C, strain NOP13, stronger effect = lower value 0.934 | locus YNL197C, strain WHI3, stronger effect = lower value 0.946 | locus YNL209W, strain ssb2, stronger effect = lower value 0.99 | locus YNL224C, strain SQS1, stronger effect = lower value 0.94 | locus YNL233W, strain BNI4, stronger effect = lower value 1 | locus YNL248C, strain rpa49, stronger effect = lower value 0.99 | locus YNL250W, strain rad50, stronger effect = lower value 0.98 | locus YNL271C, strain bni1, stronger effect = lower value 0.993 | locus YNL298W, strain CLA4, stronger effect = lower value 1.01 | locus YNL307C, strain MCK1, stronger effect = lower value 0.991 | locus YNL322C, strain KRE1 (second series), stronger effect = lower value 0.973 | locus YNR049C, strain mso1, stronger effect = lower value 0.992 | locus YNR052C, strain pop2, stronger effect = lower value 0.979 | locus YOL006C, strain TOP1, stronger effect = lower value 0.986 | locus YOL012C, strain htz1 1.17 | locus YOL147C, strain pex11, stronger effect = lower value 0.993 | locus YOR001W, strain rrp6, stronger effect = lower value 0.997 | locus YOR061W, strain CKA2, stronger effect = lower value 1.03 | locus YOR069W, strain VPS5, stronger effect = lower value 1.02 | locus YOR070C, strain gyp1, stronger effect = lower value 0.988 | locus YOR080W, strain dia2, stronger effect = lower value 1.01 | locus YOR083W, strain WHI5 (second series), stronger effect = lower value 0.891 | locus YOR083W, strain WHI5, stronger effect = lower value 0.952 | locus YOR106W, strain vam3, stronger effect = lower value 0.955 | locus YOR136W, strain idh2, stronger effect = lower value 0.982 | locus YOR144C, strain elg1, stronger effect = lower value 0.988 | locus YOR184W, strain ser1, stronger effect = lower value 1 | locus YOR265W, strain rbl2, stronger effect = lower value 0.979 | locus YOR270C, strain vph1, stronger effect = lower value 0.964 | locus YOR290C, strain snf2, stronger effect = lower value 0.957 | locus YOR316C, strain cot1, stronger effect = lower value 1 | locus YPL051W, strain arl3, stronger effect = lower value 0.987 | locus YPL055C, strain LGE1, stronger effect = lower value 1.02 | locus YPL078C, strain atp4, stronger effect = lower value 0.935 | locus YPL106C, strain sse1, stronger effect = lower value 0.972 | locus YPL240C, strain hsp82, stronger effect = lower value 0.992 | locus YPL241C, strain CIN2, stronger effect = lower value 1.01 and 0.971 | locus YPR119W, strain clb2, stronger effect = lower value 0.989 | locus YPR141C, strain kar3, stronger effect = lower value 0.991 | locus YPR163C, strain tif3, stronger effect = lower value 0.991 | locus YPR167C, strain met16, stronger effect = lower value 0.995 | strain wtn01, stronger effect = lower value 0.992
